Assay results from PubChem BioAssay (Tox21).
Several values for one entry are separate records, joined by “and”; a condition that tells them apart may be missing. Equal entries are not always repeated. Inconclusive results are not listed. Activity calls are given as the source filed them. Unless noted, calls follow the shape of the dose curve; as a rule, active = well fitted curve in the direction sought with a large enough effect in the repeat runs; inconclusive = weak or mixed curves; inactive = no such curve, though single readings can be large; an effect the other way counts as inactive or inconclusive.

Tests used:
[1] = A CellTox Green Cytotoxicity Assay to monitor cytotoxicity in HepG2 cells - 0 hour (AID 1224882); also: nearly all actives have a fitted effect of over 35% in size; also: potency is read from the fitted curve at half-maximal effect
How it was run: (§1)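 Measurements at 0, 8, 16, 24, 32 and 40 h of treatment captured CellTox Green fluorescence in HepG2 cells that had been co-plated with reagent and preincubated 5 h at 37 C/5% CO2.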

[2] = A CellTox Green Cytotoxicity Assay to monitor cytotoxicity in HepG2 cells - 32 hour (AID 1224883); also: nearly all actives have a fitted effect of over 50% in size; also: potency is read from the fitted curve at half-maximal effect
How it was run: as §1

[3] = qHTS RealTime-Glo MT Cell Viability Assay in HepG2 cells - 16 hour (AID 1224885); also: nearly all actives have a fitted effect of over 50% in size; also: potency is read from the fitted curve at half-maximal effect
How it was run: (§2)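 Real-time, nonlytic viability: 600 HepG2 cells/well mixed with NanoLuc enzyme plus prosubstrate; 5 h settle, compound (DMSO) added by pintool; luminescence monitored over 40 h at 37 C.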

[4] = qHTS RealTime-Glo MT Cell Viability Assay in HEK293 cells - 24 hour (AID 1224886); also: nearly all actives have a fitted effect of over 50% in size; also: potency is read from the fitted curve at half-maximal effect
How it was run: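 Cells + reagent dispensed (600 cells/well, HEK293) → 5 h at 37 C/5% CO2 → 23 nL compound in DMSO pinned → 40 h at 37 C → luminescence read at 0, 8, 16, 24, 32, 40 h.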

[5] = qHTS RealTime-Glo MT Cell Viability Assay in HEK293 cells - 8 hour (AID 1224887); also: nearly all actives have a fitted effect of over 50% in size; also: potency is read from the fitted curve at half-maximal effect
How it was run: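 HEK293 + NanoLuc + prosubstrate, 600 cells/well; 5 h, 37 C/5% CO2; compound 23 nL in DMSO by pintool; 37 C; luminescence read at 0, 8, 16, 24, 32 and 40 h time points.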

[6] = A CellTox Green Cytotoxicity Assay to monitor cytotoxicity in HEK293 cells - 16 hour (AID 1224888); also: nearly all actives have a fitted effect of over 35% in size; also: potency is read from the fitted curve at half-maximal effect
How it was run: (§3)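 Tox21 screen in HEK293: membrane-impermeant cyanine dye fluoresces on binding dead-cell DNA; compound pinned 5 h post-seeding, plates held at 37 C, signal read repeatedly through 40 h.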

[7] = qHTS RealTime-Glo MT Cell Viability Assay in HepG2 cells - 0 hour (AID 1224889); also: nearly all actives have a fitted effect of over 50% in size; also: potency is read from the fitted curve at half-maximal effect
How it was run: as §2

[8] = A CellTox Green Cytotoxicity Assay to monitor cytotoxicity in HepG2 cells - 8 hour (AID 1224890); also: nearly all actives have a fitted effect of over 45% in size; also: potency is read from the fitted curve at half-maximal effect
How it was run: as §1

[9] = qHTS assay to identify small molecule antagonists of the estrogen receptor alpha (ER-alpha) signaling pathway using the BG1 cell line in the presence of 0.1 nM 17-beta-estradiol - cell viability counter screen (AID 1259241); also: nearly all actives have a fitted effect of over 40% in size; also: potency is read from the fitted curve at half-maximal effect
How it was run: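 Cytotoxicity counter-screen: live-cell protease activity measured by fluorescence (30 min reagent step) in the same wells. Cells were VM7Luc4E2 with endogenous ER-alpha and ERE-driven luciferase, treated 22 hr at 37C alongside 0.1 nM 17beta-estradiol final.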

[10] = qHTS assay to identify small molecule antagonists of the sonic hedgehog signaling (Shh) pathway - cell viability counter screen (AID 1259367); also: nearly all actives have a fitted effect of over 55% in size; also: potency is read from the fitted curve at half-maximal effect
How it was run: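 Cytotoxicity was assessed in parallel with Shh reporter activity by measuring live-cell protease fluorescence (CellTiter-Fluor) in NIH/3T3 cells stably carrying Gli1-Luc, treated with compound under conditioned medium stimulation for 23 hr plus 1 hr reagent incubation.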

[11] = qHTS assay to identify small molecule agonists of the sonic hedgehog signaling (Shh) pathway (AID 1259368; calls by dose curve;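 also: NIH/3T3-derived 3T3Gli1-Luc cells carrying a stable Gli1-driven firefly luciferase reporter; series mostly up to about 92 µM; nearly all actives have a fitted effect of over 15% in size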)
How it was run: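 Hedgehog pathway agonism scored by increased firefly luciferase luminescence in 3T3Gli1-Luc cells treated 24 hr at 37 C; detection used a 30 min room-temperature reagent incubation.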

[12] = A CellTox Green Cytotoxicity Assay to monitor cytotoxicity in HEK293 cells - 8 hour (AID 1224884); also: nearly all actives have a fitted effect of over 35% in size
How it was run: as §3

[13] = qHTS assay to identify small molecule HDAC inhibitors (AID 1259364);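 also: wild-type HCT-116 cells with endogenous class I/II HDAC activity; top concentration of the series differs between compounds; nearly all actives have a fitted effect of over 45% in size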
How it was run: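 Screening used wild-type human colon HCT-116 cells incubated overnight, dosed with compounds for 2 hours, and assayed with a homogeneous luminogenic HDAC I/II reagent for 30 minutes at room temperature.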

[14] = qHTS assay to identify small molecule HDAC inhibitors - cell viability counter screen (AID 1259365); also: nearly all actives have a fitted effect of over 50% in size; also: potency is read from the fitted curve at half-maximal effect
How it was run: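 CellTiter-Glo luminescence (30 min, room temperature) reported viability after a 2 h compound exposure at 37 C. Cells: wild-type HCT-116, 1,500 per well, seeded the night before.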

[15] = qHTS assay to identify small molecule agonists of the sonic hedgehog signaling (Shh) pathway - cell viability counter screen (AID 1259366); also: nearly all actives have a fitted effect of over 50% in size; also: potency is read from the fitted curve at half-maximal effect
How it was run: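 Cytotoxicity counter screen: CellTiter-Fluor reagent added after 23 h compound exposure, then 1 h at 37C and fluorescence read. Cells were 3T3 Gli1-Luc, seeded 2,000 per well and dosed 4 h post-plating.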

[16] = qHTS assay to identify small molecule antagonists of the androgen receptor (AR) signaling pathway using the MDA cell line in the presence of 0.5 nM R1881 - cell viability counter screen (AID 1259242); also: nearly all actives have a fitted effect of over 45% in size; also: potency is read from the fitted curve at half-maximal effect
How it was run: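 Concentration-response screen of compounds for toxicity in MDA-kb2 reporter cells: 16 hr at 37C with 0.5 nM R1881, endpoint live-cell protease fluorescence measured in the reporter wells.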

[17] = qHTS assay to identify small molecule phospholipidosis (PLD) inducers (AID 1259344; active = well fitted curve in the direction sought with a large enough effect; an effect the other way counts as inactive or inconclusive)
How it was run: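 Cells (HepG2, 900 per well) attach for 4 h, receive LipidTOX Red and compound together, incubate 24 h at 37 C, are fixed 30 min with paraformaldehyde/Hoechst, then imaged at one site per well.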

[18] = molecular target: Estrogen receptor (Homo sapiens) (UniProt P03372); assay: qHTS assay to identify small molecule antagonists of the estrogen receptor alpha (ER-alpha) signaling pathway using the BG1 cell line in the presence of 0.1 nM 17-beta-estradiol (AID 1259244); also: nearly all actives have a fitted effect of over 50% in size; also: potency is read from the fitted curve at half-maximal effect
Sequence of Estrogen receptor (Homo sapiens) (P03372 whole entry, looked up): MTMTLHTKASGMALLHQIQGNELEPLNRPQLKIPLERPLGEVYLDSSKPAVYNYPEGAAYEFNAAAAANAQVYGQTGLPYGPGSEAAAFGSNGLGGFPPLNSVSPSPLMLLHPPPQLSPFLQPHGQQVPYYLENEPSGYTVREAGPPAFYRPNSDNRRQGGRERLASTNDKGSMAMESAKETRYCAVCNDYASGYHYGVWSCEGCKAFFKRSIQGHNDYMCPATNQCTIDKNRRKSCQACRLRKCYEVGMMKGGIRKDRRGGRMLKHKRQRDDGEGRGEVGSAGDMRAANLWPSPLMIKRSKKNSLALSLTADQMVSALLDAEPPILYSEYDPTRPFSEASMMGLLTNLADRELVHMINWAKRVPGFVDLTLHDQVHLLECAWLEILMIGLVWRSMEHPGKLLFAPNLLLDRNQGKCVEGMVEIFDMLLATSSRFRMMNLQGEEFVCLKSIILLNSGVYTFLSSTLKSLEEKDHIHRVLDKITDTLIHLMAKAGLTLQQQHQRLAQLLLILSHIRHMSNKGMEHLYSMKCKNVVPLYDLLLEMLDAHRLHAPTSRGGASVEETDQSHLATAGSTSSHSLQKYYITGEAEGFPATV
How it was run: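 Compounds were tested against 0.1 nM (final) 17beta-estradiol in VM7Luc4E2 cells, which express full-length ER-alpha and an ERE-luciferase reporter; luminescence was recorded following 22 h exposure.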

[19] = qHTS assay to identify small molecule antagonists of the sonic hedgehog signaling (Shh) pathway (AID 1259369; calls by dose curve; also: nearly all actives have a fitted effect of over 45% in size; also: potency is read from the fitted curve at half-maximal effect)
How it was run: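 NIH/3T3 stable Gli1-Luc clone, 2,000 cells/well, 4hr settle; cpd + conditioned medium 24hr; Luc reagent 30min RT; luminescence.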

[20] = molecular target: Androgen receptor (Homo sapiens) (UniProt P10275); assay: qHTS assay to identify small molecule antagonists of the androgen receptor (AR) signaling pathway using the MDA cell line in the presence of 0.5 nM R1881 (AID 1259243); also: nearly all actives have a fitted effect of over 50% in size; also: potency is read from the fitted curve at half-maximal effect
Sequence of Androgen receptor (Homo sapiens) (P10275 whole entry, looked up): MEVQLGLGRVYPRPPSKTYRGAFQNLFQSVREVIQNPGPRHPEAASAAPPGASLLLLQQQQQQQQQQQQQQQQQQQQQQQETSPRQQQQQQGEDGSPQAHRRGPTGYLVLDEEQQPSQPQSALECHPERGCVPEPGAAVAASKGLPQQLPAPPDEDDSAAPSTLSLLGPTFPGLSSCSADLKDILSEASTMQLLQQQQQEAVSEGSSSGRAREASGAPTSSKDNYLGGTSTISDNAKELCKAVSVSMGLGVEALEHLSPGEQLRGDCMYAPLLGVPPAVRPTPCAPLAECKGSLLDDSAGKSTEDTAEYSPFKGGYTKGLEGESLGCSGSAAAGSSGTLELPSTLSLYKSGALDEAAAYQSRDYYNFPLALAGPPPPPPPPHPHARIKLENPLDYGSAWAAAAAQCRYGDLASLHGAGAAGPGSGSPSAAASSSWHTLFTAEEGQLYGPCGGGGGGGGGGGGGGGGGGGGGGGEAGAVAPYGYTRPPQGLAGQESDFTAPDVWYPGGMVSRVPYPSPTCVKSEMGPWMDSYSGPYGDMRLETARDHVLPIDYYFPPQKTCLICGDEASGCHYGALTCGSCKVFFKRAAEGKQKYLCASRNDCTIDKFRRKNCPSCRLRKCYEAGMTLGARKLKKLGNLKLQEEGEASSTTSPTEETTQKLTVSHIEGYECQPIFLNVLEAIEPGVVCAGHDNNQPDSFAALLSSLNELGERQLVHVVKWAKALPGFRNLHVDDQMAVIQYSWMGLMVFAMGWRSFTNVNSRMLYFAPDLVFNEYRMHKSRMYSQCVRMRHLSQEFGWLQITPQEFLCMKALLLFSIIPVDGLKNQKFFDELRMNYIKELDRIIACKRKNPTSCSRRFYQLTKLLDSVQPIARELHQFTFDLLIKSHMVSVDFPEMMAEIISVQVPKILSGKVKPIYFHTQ
How it was run: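 With R1881 held at 0.5 nM (final), compound effects on MMTV-luciferase expression in MDA-kb2 cells were scored by luminescence after a 16 hr, 37C incubation.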
% is scaled to controls: 0 for no effect and ±100 for the full control effect.

CCN(CC)CCCC(C)Nc1c2ccc(Cl)cc2nc2ccc(OC)cc12 (stereo not drawn)
active: Potency [1] 21.3 µM | Potency [2] 6.74 µM | Potency [3] 9.52 µM | Potency [4] 4.25 µM | Potency [5] 5.35 µM | Potency [6] 23.9 µM | Potency [8] 16.9 µM
inactive: Potency [7] | Potency [9] | Potency [10] | Potency [11]

CCN(C(=O)N(CC)c1ccccc1)c1ccccc1
inactive: Potency [1] | Potency [2] | Potency [12] | Potency [7] | Potency [8] | Potency [9] | Potency [13] | Potency [14] | Potency [15] | Potency [10] | Potency [11]

CC(=O)S[C@@H]1CC2=CC(=O)CC[C@]2(C)[C@H]2CC[C@@]3(C)[C@@H](CC[C@@]34CCC(=O)O4)[C@H]12
inactive: Potency [1] | Potency [6] | Potency [7] | Potency [8] | Potency [9] | Potency [16] | PLD induction [17] 5.04% [at 1.53 µM] | Potency [13] | Potency [14] | Potency [10]
active: Potency [2] 54.9 µM

O=S1(=O)CC(Cl)(Cl)C(Cl)(Cl)C1
active: Potency [2] 7.76 µM | Potency [3] 6.92 µM | Potency [5] 12.3 µM | Potency [8] 13.8 µM | Potency [9] 21.7 µM | Potency [16] 21.7 µM | Potency [18] 21.7 µM | Potency [14] 48.6 µM | Potency [15] 1.37 µM | Potency [10] 2.17 µM | Potency [19] 0.344 µM
inactive: Potency [1] | Potency [7] | Potency [13] | Potency [11]

Cc1cccc2c1cc1ccc3cccc4ccc2c1c34
inactive: Potency [1] | Potency [2] | Potency [3] | Potency [7] | Potency [8] | Potency [9] | Potency [16] | Potency [18] | Potency [13] | Potency [14] | Potency [15] | Potency [10] | Potency [11] | Potency [19]

CC(C)C(C)(C)C(C)(C)C(C)(C)S
inactive: Potency [1] | Potency [2] | Potency [4] | Potency [8] | Potency [9] | Potency [16] | Potency [20] | Potency [18] | Potency [17] | Potency [13] | Potency [14] | Potency [15] | Potency [10]

NC(=O)C1(N2CCCCC2)CCN(CCCN2c3ccccc3CCc3ccc(Cl)cc32)CC1
inactive: Potency [1] | Potency [7] | Potency [9] | Potency [13] | Potency [14]
active: Potency [2] 23.9 µM | Potency [3] 23.9 µM | Potency [4] 21.3 µM | Potency [5] 23.9 µM | Potency [15] 23.7 µM | Potency [10] 29.8 µM | Potency [19] 8.41 µM

Oc1ccc2cc(SSc3ccc4cc(O)ccc4c3)ccc2c1
inactive: Potency [1] | Potency [2] | Potency [3] | Potency [7] | Potency [8] | Potency [9] | Potency [16] | Potency [13] | Potency [14] | Potency [11]
active: Potency [4] 49 µM | Potency [5] 39 µM | Potency [10] 61.2 µM and 48.6 µM | Potency [19] 19.4 µM and 21.7 µM

CC(=O)N1CCN(c2ccc(OC[C@H]3CO[C@](Cn4ccnc4)(c4ccc(Cl)cc4Cl)O3)cc2)CC1
inactive: Potency [1] | Potency [8] | Potency [13]
active: Potency [2] 49 µM | Potency [3] 49 µM | Potency [4] 21.9 µM | Potency [5] 24.5 µM | Potency [6] 49 µM | Potency [7] 24.5 µM | Potency [16] 61.1 µM | Potency [18] 27.3 µM | Potency [15] 54.5 µM | Potency [10] 27.3 µM | Potency [19] 3.06 µM

CCCC(c1cc(C(C)(C)C)c(O)cc1C)c1cc(C(C)(C)C)c(O)cc1C
active: Potency [2] 35.1 µM | Potency [3] 44.2 µM | Potency [4] 22.1 µM | Potency [5] 44.2 µM | Potency [9] 61.9 µM | Potency [18] 27.6 µM | Potency [14] 49.2 µM | Potency [15] 22 µM | Potency [10] 17.4 µM | Potency [19] 13.9 µM
inactive: Potency [1] | Potency [7] | Potency [13]

Cc1cc(O)c(Cl)c(C)c1Cl
active: Potency [2] 54.9 µM | Potency [10] 24.3 µM
inactive: Potency [1] | Potency [3] | Potency [4] | Potency [5] | Potency [7] | Potency [9] | Potency [16] | Potency [18] | Potency [13] | Potency [14] | Potency [11] | Potency [19]

CCc1cc(Cc2cc(CC)cc(C(C)(C)C)c2O)c(O)c(C(C)(C)C)c1
inactive: Potency [1] | Potency [12] | Potency [7] | Potency [13] | Potency [14] | Potency [11]
active: Potency [3] 49 µM | Potency [4] 15.5 µM | Potency [5] 13.8 µM | Potency [20] 30.6 µM | Potency [10] 61.1 µM | Potency [19] 27.3 µM

CCCCCCCCCCCCCCCC(=O)OC[C@H](O)[C@H]1OC(=O)C(O)=C1O
inactive: Potency [1] | Potency [2] | Potency [3] | Potency [4] | Potency [5] | Potency [8] | Potency [9] | Potency [16] | Potency [20] | Potency [18] | Potency [17] | Potency [13] | Potency [14] | Potency [15] | Potency [10] | Potency [19]

CCCCCCCCCCCCCCCS(=O)(=O)Oc1ccccc1
inactive: Potency [1] | Potency [2] | Potency [3] | Potency [6] | Potency [8] | Potency [9] | Potency [16] | Potency [18] | Potency [13] | Potency [15] | Potency [10] | Potency [11] | Potency [19]
